# Activity calls are given as the source filed them.
# How the values were obtained:
# [1] = system: Wnt5a (protein binding on small-molecule microarray); assay: Wnt5a binders on small-molecule microarray, primary screen, biophysical, 635/667 nm fluorescence (AID 1142); settings: 635 nm fluorescence, higher = more signal;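 note: fluorescence read at 667 nm with signal to noise per printed feature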
# [2] = cell viability in Huh7 cells, primary screen, cytotoxicity control for HCV replication inhibitor project, CellTiter-Glo luminescence, basal, 48 h (AID 1143); settings: Huh7 HCV replicon, higher = more signal, called active from +8 up or from −8 down;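 note: Huh7 hepatoma cells carrying a hepatitis C replication reporter with no stimulus; test concentration not given here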
# [3] = CREB reporter modulators without forskolin, primary screen, cell-based, PC12, CRE-LacZ reporter, unstimulated (AID 1145); settings: no forskolin, luminescence, 4.5 h, higher = more signal, called active from +8 up or from −8 down
# [4] = CREB reporter modulators under forskolin, primary screen, cell-based, PC12, CRE-LacZ reporter, forskolin-stimulated (AID 1146); settings: luminescence, 4.5 h, higher = more signal, called active from +8 up or from −8 down;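 note: PC12 cells with 6xCRE LacZ reporter stimulated by forskolin 10 µM; beta-galactosidase reporter signal reflecting CREB driven transcription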
# [5] = target: Streptavidin (Streptomyces avidinii) (UniProt P22629); assay: streptavidin binders on small-molecule microarray, primary screen, artefact control for SMM compound annotation, biophysical, 635/667 nm fluorescence (AID 1147); settings: streptavidin binding, higher = more signal;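 note: signal reflects streptavidin binding to arrayed compounds as a control protein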
# Sequence of Streptavidin (Streptomyces avidinii) (P22629 whole entry, looked up): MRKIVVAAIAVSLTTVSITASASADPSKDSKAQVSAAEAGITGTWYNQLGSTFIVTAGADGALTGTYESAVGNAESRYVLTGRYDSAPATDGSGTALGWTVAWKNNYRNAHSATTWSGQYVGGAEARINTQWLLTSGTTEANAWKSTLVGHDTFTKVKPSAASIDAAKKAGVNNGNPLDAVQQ
# [6] = small-molecule binders of probe aInhba, primary screen, biochemical, small-molecule microarray, 635/667 nm fluorescence (AID 1148); settings: higher = more signal;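 note: score merges 667nm spot fluorescence with signal-to-noise for antibody binding to printed compounds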
# Torsin-1A (Homo sapiens) [7] = target: Torsin-1A (Homo sapiens) (UniProt O14656); assay: torsin A binders from cell lysate, primary screen, small-molecule microarray, wild-type, 635/667 nm (AID 1149); settings: COS7 hTOR1A-WT lysate, 635 nm fluorescence, higher = more signal
# Sequence of Torsin-1A (Homo sapiens) (O14656 whole entry, looked up): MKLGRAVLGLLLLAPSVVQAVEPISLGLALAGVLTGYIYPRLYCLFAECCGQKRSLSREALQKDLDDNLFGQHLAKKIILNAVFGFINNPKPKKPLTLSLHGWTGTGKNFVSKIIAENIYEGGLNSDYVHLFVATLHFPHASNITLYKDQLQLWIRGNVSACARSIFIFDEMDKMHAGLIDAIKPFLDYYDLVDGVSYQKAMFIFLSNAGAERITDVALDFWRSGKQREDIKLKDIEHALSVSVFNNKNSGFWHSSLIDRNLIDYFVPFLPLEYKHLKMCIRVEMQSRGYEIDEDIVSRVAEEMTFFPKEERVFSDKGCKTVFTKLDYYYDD
# Torsin-1A (Homo sapiens) [8] = target: Torsin-1A (Homo sapiens) (UniProt O14656); assay: small-molecule binders of mutant TOR1A in lysate, primary screen, cell lysate, small-molecule microarray, COS7 lysate, 635/667 nm fluorescence (AID 1150); settings: COS7 hTOR1A mutant lysate, 635 nm fluorescence, higher = more signal;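 note: score pools 667 nm emission and signal to noise measuring lysate protein binding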
# [9] = system: Sonic hedgehog protein (Shh); assay: small-molecule binders of Shh protein, primary screen, biochemical, small-molecule microarray, 635/667 nm fluorescence (AID 1151); settings: small-molecule microarray binding, 635 nm fluorescence; higher = more signal;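 note: Shh protein binding to compounds spotted on small-molecule microarray slides; score combines spot fluorescence intensity with signal-to-noise across triplicate slides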
# [10] = E. coli DRC41 culture turbidity changes, primary screen, E. coli filamentation inducer project, strain DRC41, OD650, 48 h (AID 1152);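 note: E. coli MC1000 strain DRC41 lacking acrAB efflux pump and sulA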; settings: E. coli DRC41 (acrAB sulA), higher = more signal, called active from +8 up or from −8 down
# [11] = small-molecule binders of probe aLefty1, primary screen, biochemical, small-molecule microarray, 635/667 nm fluorescence (AID 1153); settings: higher = more signal;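 note: score merges spot fluorescence with signal-to-noise ratio from the scanned slide images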
# [12] = PSAC antagonists in infected red cells, primary screen, cell-based, P. falciparum Indochina, OD700, 1 h (AID 1154); settings: P. falciparum Indochina infected RBC osmotic lysis, higher = more signal, called active from +8 up or from −8 down
# [13] = PSAC antagonists in infected red cells, primary screen, cell-based, P. falciparum Indochina, OD700, 2 h (AID 1155);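 note: lysis reports solute entry through the parasite surface anion channel PSAC; channel blockers reduce lysis of infected cells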; settings: P. falciparum Indochina infected erythrocytes, osmotic lysis OD700; higher = more signal, called active from +8 up or from −8 down
# [14] = osmotic lysis modulators in infected erythrocytes, primary screen, PSAC antagonist project, cell-based, P. falciparum Indochina, OD700, 3 h (AID 1156); settings: higher = more signal, called active from +8 up or from −8 down
# [15] = PSAC antagonists in infected red cells, primary screen, cell-based, P. falciparum Indochina, OD700, 18 h (AID 1157); settings: P. falciparum Indochina infected erythrocytes, osmotic lysis OD700, 18 h; higher = more signal, called active from +8 up or from −8 down
# [16] = modulators of S6 phosphorylation in cells, primary screen, cell-based, A549, cytoblot, luminescence, serum-stimulated (AID 1158); settings: A549 phospho-S6 cytoblot, 5 h, higher = more signal;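 note: serum-stimulated A549 lung adenocarcinoma cells; signal is phosphorylated S6 detected by cytoblot immunostaining with HRP secondary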
# [17] = target: NADPH oxidase 2 (Homo sapiens) (UniProt P04839); assay: NOX2-dependent H2O2 signal modulators, primary screen, NOX inhibitor project, cell-based, HEK293-NOX2, PMA-stimulated, Amplex Red fluorescence (AID 1159); settings: 45 min, higher = more signal, called active from +8 up or from −8 down; note: test concentration not given here
# Sequence of NADPH oxidase 2 (Homo sapiens) (P04839 whole entry, looked up): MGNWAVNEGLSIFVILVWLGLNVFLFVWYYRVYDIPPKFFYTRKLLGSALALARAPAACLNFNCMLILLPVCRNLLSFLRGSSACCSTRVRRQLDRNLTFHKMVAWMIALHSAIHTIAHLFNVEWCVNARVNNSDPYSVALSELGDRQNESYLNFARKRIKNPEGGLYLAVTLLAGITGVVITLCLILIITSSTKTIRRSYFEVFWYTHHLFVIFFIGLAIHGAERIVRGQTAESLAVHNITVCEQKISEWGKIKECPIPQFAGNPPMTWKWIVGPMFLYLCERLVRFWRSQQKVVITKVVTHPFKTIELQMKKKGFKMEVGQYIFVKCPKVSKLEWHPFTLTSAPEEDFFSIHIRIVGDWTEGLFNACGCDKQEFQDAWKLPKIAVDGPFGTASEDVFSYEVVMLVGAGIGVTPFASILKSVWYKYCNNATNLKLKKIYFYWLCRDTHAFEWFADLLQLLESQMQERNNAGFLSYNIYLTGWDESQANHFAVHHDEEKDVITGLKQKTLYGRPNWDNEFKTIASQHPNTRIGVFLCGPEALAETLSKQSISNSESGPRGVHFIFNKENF
# [18] = target: NADPH oxidase 4 (Homo sapiens) (UniProt Q9NPH5); assay: NOX4-dependent H2O2 signal modulators, primary screen, NOX inhibitor project, cell-based, HEK293-NOX4, tetracycline-induced, Amplex Red fluorescence (AID 1160); settings: 45 min, higher = more signal, called active from +8 up or from −8 down
# Sequence of NADPH oxidase 4 (Homo sapiens) (Q9NPH5 whole entry, looked up): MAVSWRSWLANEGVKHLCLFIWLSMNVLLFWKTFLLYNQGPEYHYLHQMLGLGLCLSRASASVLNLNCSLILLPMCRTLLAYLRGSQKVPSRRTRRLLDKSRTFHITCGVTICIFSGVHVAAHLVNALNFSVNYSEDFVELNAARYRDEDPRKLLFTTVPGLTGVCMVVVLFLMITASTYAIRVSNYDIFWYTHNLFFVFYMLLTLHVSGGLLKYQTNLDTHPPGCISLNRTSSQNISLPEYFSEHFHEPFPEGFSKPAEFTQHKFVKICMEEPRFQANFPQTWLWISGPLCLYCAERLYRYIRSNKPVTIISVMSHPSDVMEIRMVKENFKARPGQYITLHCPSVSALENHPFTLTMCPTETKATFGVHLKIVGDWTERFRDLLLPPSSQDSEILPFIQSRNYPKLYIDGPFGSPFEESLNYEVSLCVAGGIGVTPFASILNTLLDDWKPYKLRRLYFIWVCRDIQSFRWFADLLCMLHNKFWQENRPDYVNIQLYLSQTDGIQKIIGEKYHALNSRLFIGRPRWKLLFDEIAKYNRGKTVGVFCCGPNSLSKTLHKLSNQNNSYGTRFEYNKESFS
# [19] = target: NADPH oxidase 5 (Homo sapiens) (UniProt Q96PH1); assay: NOX5-dependent H2O2 signal modulators, primary screen, NOX inhibitor project, cell-based, HEK293-NOX5, Amplex Red fluorescence (AID 1161); settings: HEK293-NOX5, ionomycin, 45 min, higher = more signal
# Sequence of NADPH oxidase 5 (Homo sapiens) (Q96PH1 whole entry, looked up): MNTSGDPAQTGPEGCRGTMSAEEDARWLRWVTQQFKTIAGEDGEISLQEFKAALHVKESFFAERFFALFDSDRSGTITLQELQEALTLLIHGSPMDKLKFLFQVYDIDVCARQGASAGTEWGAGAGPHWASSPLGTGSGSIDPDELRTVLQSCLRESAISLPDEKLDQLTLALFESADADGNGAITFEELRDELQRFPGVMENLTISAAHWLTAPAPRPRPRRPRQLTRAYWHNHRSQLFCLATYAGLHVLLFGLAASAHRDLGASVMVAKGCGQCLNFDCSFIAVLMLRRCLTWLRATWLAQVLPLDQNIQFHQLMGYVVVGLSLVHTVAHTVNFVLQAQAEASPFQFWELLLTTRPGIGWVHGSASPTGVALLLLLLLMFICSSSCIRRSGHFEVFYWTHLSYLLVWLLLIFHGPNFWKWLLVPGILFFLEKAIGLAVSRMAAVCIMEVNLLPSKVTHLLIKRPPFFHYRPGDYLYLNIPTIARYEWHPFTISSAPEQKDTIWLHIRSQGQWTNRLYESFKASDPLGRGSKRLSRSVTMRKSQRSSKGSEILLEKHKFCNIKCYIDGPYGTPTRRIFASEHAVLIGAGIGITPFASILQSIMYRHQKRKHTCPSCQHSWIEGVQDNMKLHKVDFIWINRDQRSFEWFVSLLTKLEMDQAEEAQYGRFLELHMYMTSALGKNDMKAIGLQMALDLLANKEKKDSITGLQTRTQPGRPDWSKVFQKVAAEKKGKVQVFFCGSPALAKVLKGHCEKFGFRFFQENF
# [20] = A549 cell viability effects, profiling panel, calcein-AM fluorescence, 48 h, basal (AID 1162); settings: higher = more signal; note: test concentration not given here
SMILES,composite z-score [1],z-score [2],z-score [3],z-score [4],composite z-score [5],composite z-score [6],composite z-score (Torsin-1A (Homo sapiens) [7]),composite z-score (Torsin-1A (Homo sapiens) [8]),composite z-score [9],z-score [10],composite z-score [11],z-score [12],z-score [13],z-score [14],z-score [15],z-score [16],z-score [17],z-score [18],z-score [19],z-score [20]
CC(C)(C)OC(=O)CC[C@]1(C(=O)NCc2ccccc2)N=C(c2ccc(OCCCO)cc2)O[C@H]1c1ccccc1N=[N+]=[N-],1.11,-3.04 (inactive),1.13 (inactive),-1.4 (inactive),1.71,0.317,0.466,0.78,0.425,1.78 (inactive),0.598,30.9 (active),27.9 (active),2.08 (inactive),6.66 (inactive),1.55,-2.28 (inactive),-0.17 (inactive),-2.3,0.117
C=CCC(OC(C)=O)[C@@H]1[C@@H](N(Cc2ccc(-c3ccccc3)cc2)C(=O)c2ccc(-c3ccccc3)cc2)c2cc(OCCCO)ccc2N1C(=O)c1ccc(-c2ccccc2)cc1 (stereo not given in full),0.144,0.534 (inactive),-0.0247 (inactive),-0.426 (inactive),0.222,0.0439,0.276,0.0533,0.107,2.03 (inactive),-0.0088,0.568 (inactive),0.712 (inactive),-0.181 (inactive),0.0154 (inactive),0.531,0.844 (inactive),0.967 (inactive),1.17,0.444
CC(C)[C@@H](C(=O)O)n1cc(-c2ccccn2)nn1,-0.267,0.715 (inactive),-0.201 (inactive),0.159 (inactive),0.62,0.202,0.417,0.567,0.673,2.01 (inactive),-0.0559,-0.0828 (inactive),0.0486 (inactive),0.322 (inactive),0.0401 (inactive),0.0264,-0.847 (inactive),0.242 (inactive),-0.24,-0.137
C=C(COC)C(=O)CC[C@H](OC(=O)c1ccccc1-c1ccccc1C(=O)O)c1ccccc1OCCO,0.032,-0.828 (inactive),0.844 (inactive),0.122 (inactive),0.0456,-0.0021,0.241,-0.063,1.2,0.832 (inactive),-0.196,4.88 (inactive),0.673 (inactive),2.51 (inactive),0.65 (inactive),-0.541,2.1 (inactive),0.0678 (inactive),-1.57,0.341
CCCC[C@@H](O)C1=C(C)C[C@H]2C(=O)N(C)C(=O)[C@H]2[C@H]1CO,-0.0163,-1.36 (inactive),0.0423 (inactive),-2.14 (inactive),-0.242,-0.0736,0.0651,-0.0216,1.18,3.62 (inactive),-0.239,3.54 (inactive),-0.526 (inactive),-0.224 (inactive),-1.56 (inactive),0.8,-1.32 (inactive),0.914 (inactive),0.794,2.36
O=C(N1CCCCC1)[C@@]1(Cc2ccccc2)N=C(c2ccc(OCCCO)cc2)O[C@H]1c1ccccc1,0.578,-5.07 (inactive),0.414 (inactive),-1.06 (inactive),1.13,0.749,0.599,1.42,-0.401,0.696 (inactive),1.17,14.3 (active),2.37 (inactive),2.82 (inactive),-0.657 (inactive),0.845,-2.63 (inactive),0.489 (inactive),-0.326,-1.51
COc1ccc([Si](C)(C)[C@@H]2[C@@H](CC(=O)N3CCC[C@H]3CO)O[C@]3(C(=O)N(Cc4ccc(N5CCC5=O)cc4)c4ccccc43)[C@H]2C)cc1,0.0507,-1.8 (inactive),0.861 (inactive),-1.19 (inactive),0.761,0.027,0.572,0.409,1.55,0.436 (inactive),0.156,7.47 (inactive),1.49 (inactive),-0.836 (inactive),0.77 (inactive),0.127,2.99 (inactive),1.58 (inactive),4.86,-0.639
C=CCNC(=O)[C@@H]1[C@H]2C(=O)O[C@H](c3ccccc3)[C@H](c3ccccc3)N2[C@H](c2ccc(O)cc2)[C@@]12C(=O)Nc1ccc(C#Cc3ccc(OC)cc3)cc12,0.212,-4.8 (inactive),-0.0784 (inactive),-1.25 (inactive),1.16,0.0228,0.248,0.286,0.551,2.73 (inactive),0.159,1.27 (inactive),-0.224 (inactive),0.375 (inactive),-0.957 (inactive),0.98,1.35 (inactive),1.23 (inactive),0.0881,-0.629
O=C1O[C@@H](c2ccccc2)[C@@H](c2ccccc2)N2[C@@H](c3ccc(OCCO)cc3)[C@]3(C(=O)Nc4ccc(C#CC5(O)CCCCCC5)cc43)[C@@H](C(=O)NC[C@H](O)c3ccccc3)[C@H]12,0.432,-3.51 (inactive),0.0776 (inactive),-1.71 (inactive),0.866,0.0827,1.2,0.711,0.855,2.35 (inactive),0.339,1.21 (inactive),0.484 (inactive),-0.206 (inactive),-0.863 (inactive),1.13,1.37 (inactive),1.14 (inactive),0.427,0.71

# Reference: PubChem BioAssay
